# An excerpt weighted towards active compounds, which were near 2.4% of everything screened.
# WRN helicase inh: blocks human WRN helicase | WRN helicase unwinding, fluorescent forked duplex, kinetic | Potency, µM (doses to about 114 µM), hits mostly inhibitors | AID 651768 | actives 0.46% (n = 360,000) | Q14191; further: nearly all actives have a fitted effect of over 55% in size
#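 Primary qHTS, 1536-well format. 20 nM WRN + compound, 15 min RT; start with 100 nM forked fluorophore/quencher duplex, 2 mM ATP (final); kinetic read ex 525/em 598 nm.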
# FEN1 inh: human FEN1 inhibition; P39748; Recombinant FEN1 flap cleavage, fluorescence, 15 min; Potency, µM (titrated, usually from 114 µM), usual class: inhibitors; actives 0.35% (n = 390,000); AID 588795; further: nearly all actives have a fitted effect of over 65% in size
#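 Potency values derive from four-parameter Hill fits of normalized qHTS data. The reaction used 10 nM FEN1 preincubated 15 min at room temperature with compound, then 50 nM DNA substrate, read at 0 and 15 min.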
# Pol kappa inh-1: blocks human DNA polymerase kappa activity; Potency, µM (top dose mostly 107 µM), usual class: inhibitors; purified Pol kappa, fluorescent DNA synthesis assay, 10 min; actives 0.53% (n = 400,000)
#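 Kinetic fluorescence screen: compound preincubated 15 min RT with 10 nM enzyme; 50 nM substrate (final) initiates; reads at 0/10 min.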
# POLI inh: DNA polymerase iota (human) inhibition; Pol iota fluorescent replication assay, 10 min; Potency, µM (doses to about 115 µM), actives largely listed as inhibitors; actives 1% (n = 390,000); AID 588590
# Target sequence (Q9UNA4 whole entry, looked up): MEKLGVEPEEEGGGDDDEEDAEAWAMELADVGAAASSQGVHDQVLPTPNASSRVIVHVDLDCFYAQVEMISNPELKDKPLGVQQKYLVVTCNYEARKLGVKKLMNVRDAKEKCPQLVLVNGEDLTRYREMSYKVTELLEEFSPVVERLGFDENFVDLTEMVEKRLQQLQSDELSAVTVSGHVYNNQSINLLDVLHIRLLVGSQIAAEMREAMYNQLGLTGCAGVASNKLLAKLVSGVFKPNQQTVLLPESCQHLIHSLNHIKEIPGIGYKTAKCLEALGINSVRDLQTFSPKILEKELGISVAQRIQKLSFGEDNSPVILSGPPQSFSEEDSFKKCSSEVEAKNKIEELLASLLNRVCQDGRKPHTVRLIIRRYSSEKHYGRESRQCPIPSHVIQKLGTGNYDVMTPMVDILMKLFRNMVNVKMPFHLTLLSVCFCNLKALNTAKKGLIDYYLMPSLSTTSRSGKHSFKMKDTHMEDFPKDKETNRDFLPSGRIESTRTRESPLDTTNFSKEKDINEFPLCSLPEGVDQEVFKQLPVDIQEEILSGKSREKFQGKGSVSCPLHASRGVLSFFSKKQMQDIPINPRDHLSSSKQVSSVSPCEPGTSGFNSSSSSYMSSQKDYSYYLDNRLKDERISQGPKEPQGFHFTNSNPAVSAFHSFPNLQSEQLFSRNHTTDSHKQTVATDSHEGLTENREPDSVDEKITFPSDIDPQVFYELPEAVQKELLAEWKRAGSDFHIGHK
#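 Fluorescent replication assay read twice, at 0 min and 10 min after adding 50 nM (final) substrate. Enzyme (10 nM) and compounds were first incubated 15 min at room temperature; enzyme-free buffer wells were negative controls.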
# Pol eta inh-1: inhibitors of human DNA polymerase eta. Potency, µM (series often up to 114 µM), actives largely listed as inhibitors. AID 588591. Q9Y253. actives 1.2% (n = 390,000). recombinant Pol eta, fluorescent DNA replication assay
#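 Pol eta (10 nM) was preincubated with compounds for 15 min at room temperature, after which fluorescent replication substrate (50 nM final) was added to start the reaction. Fluorescence was read kinetically at 0 and 10 min.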
# Pol beta inh: DNA polymerase beta (human) inhibition. actives 1.3% (n = 340,000). Potency, µM (doses to about 114 µM), most hits filed as inhibitors. P06746. AID 485314. Pol beta primer extension/strand displacement, fluorescence kinetic
#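 Pol beta (10 nM) was preincubated with compound for 15 min at room temperature. The reaction was then started with 50 nM substrate and read immediately and after a further 10 min at room temperature.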
# Pol kappa inh-2: Pol kappa (human) inhibition, cherry-pick confirmation | shares compounds with Pol eta inh-1 | purified Pol-kappa, fluorescent strand-displacement substrate | Potency, µM, actives largely listed as inhibitors | actives 76% (n = 920) | AID 720501
# Pol eta inh-2: Pol eta (human) inhibition, cherry-pick confirmation | shares compounds with Pol eta inh-1 | Pol eta primer extension, TAMRA/BHQ fluorescence, 10 min | Potency, µM, usual class: inhibitors | actives 64% (n = 2,600) | AID 720502
# Hits are given with their value; – = inactive; ? = inconclusive; · = no result shown; [ ] = dose if it differs, or a comment. The call rests on the fitted dose curve; in most records, active means well fitted curve in the direction sought with a large enough effect; inconclusive means small, poorly fitted or top-dose-only effect, or another doubt; inactive means no such curve, though single readings can be large; an effect the other way counts as inactive or inconclusive.
SMILES,WRN helicase inh,FEN1 inh,Pol kappa inh-1,POLI inh,Pol eta inh-1,Pol beta inh,Pol eta inh-2,others
O=C(CSc1nc2ccccc2c(=O)n1Cc1ccco1)NCc1ccco1,–,–,?,31.6µM,79.4µM,?,?,
O=C1CCN(S(=O)(=O)c2ccccc2)C2CCCCC12 (centres undefined),–,–,–,?,–,–,·,
CC1CCC/C(=N\NC(=O)COc2ccc(Cl)cc2Cl)C1 (centres undefined),–,–,–,–,–,?,·,
COC(=O)c1cn(CCOc2ccccc2OC)c2ccccc12,–,–,–,–,?,–,·,
CN(Cc1cccs1)C(=O)CCCc1c[nH]c2ccccc12,–,–,–,–,–,–,·,
O.O.[Mn].[Mn].[Mn].[OH-].[OH-],·,·,–,·,·,·,·,
N#C/C(=C\c1cccnc1)C(=O)Nc1ccccc1[N+](=O)[O-],–[11.6 µM],?,–,–,31.6µM,–,75.7,Pol kappa inh-2=?
CCN(C(=O)COC(=O)Cc1coc2cc(C)ccc12)c1c(N)n(Cc2ccccc2)c(=O)[nH]c1=O,–,–,–,?,–,·,·,
Cc1oc2c(c1C(=O)Nc1cccc(C(=O)O)c1)CCCC2,–[11.6 µM],–,–,79.4µM,50.1µM,?,?,
COc1cc(/C=C2\C(=N)N3N=C(S(C)(=O)=O)SC3=NC2=O)cc(OC)c1OCCOc1ccccc1C,?,–,–,?,25.1µM,?,?,Pol kappa inh-2=?
CCOC(=O)N/N=C\C=C\c1ccco1,–[11.6 µM],–,–,?,79µM,?,76,
O=C(NCC1CCCO1)c1cc(-c2ccco2)nc2ccccc12 (centres undefined),–,–,?,?,16µM,45µM,85,
C(=C\c1nnc2c3ccccc3ncn12)/c1ccccc1,–,–,–,–,–,–,·,
O=C(CCC(=O)c1cccs1)NCCc1ccc(F)cc1,–,–,–,–,–,·,·,
CCc1nc2ccc(C(=O)Nc3ccc(C(N)=O)cc3)cn2c1N(C)CCC(C)C,–,·,·,·,·,·,·,
O=C(c1coc(=O)c(Br)c1)N1CCCc2ccccc21,?,?,31.6µM,15.8µM,11.2µM,25.1µM,37.9,Pol kappa inh-2=42.3
CCCC[C@]12Cc3cc(C#N)ccc3C(O1)c1c(cc(C)n(Cc3ccccc3)c1=O)O2,·,·,·,·,·,–[22.9 µM],·,
CCOC(=O)/C(C#N)=C\c1ccc(O)c(OC)c1,–,–,–,–,–,–,·,
Cc1cc(NS(=O)(=O)c2ccc(NC(=O)/C=C/c3ccc(C)o3)cc2)nc(C)n1,–[11.6 µM],?,–,–,44.7µM,–,75.7,
COc1ccccc1Nc1nnc(SCC(=O)N2CCCC2=O)s1,–,–,–,–,–,–,·,
Cn1nnnc1SCC1=C(C(=O)O)N2C(=O)C(NC(=O)C3CC3c3ccccc3)C2SC1 (centres undefined),?,–,?,14µM,14µM,32µM,48,Pol kappa inh-2=67
CC12C=CC(=O)C=C1CCC1C2C(O)CC2(C)C1CCC2(O)C(=O)CO (centres undefined),–,–,–,–,–,·,·,
COc1ccc(N2CCN(C(=O)c3cc4c(s3)-c3ccccc3OC4)CC2)cc1,–,–,–,–,–,–,·,
Cc1nnc(NS(=O)(=O)c2ccc(N=Nc3ccc(N)nc3N)cc2)s1,?,?,79µM,16µM,20µM,·,48,
Cc1ccc(CCNC(=O)c2ccc(CS(=O)(=O)c3ccccc3C)o2)cc1,–,–,–,–,–,–,·,

# Screening data: PubChem, National Center for Advancing Translational Sciences (NCATS)
